# KB-V1 MDR tox = kills drug-selected multidrug resistant KB-V1 cells | KB-V1 MDR cells viability, CellTiter-Glo, 72 h | 400,000 compounds, 3.4% hits | Potency, µM (titrated, usually from 46.1 µM), hits mostly cytotoxic | AID 1347076; note: nearly all actives have a fitted effect of over 60% in size
#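 Compound-treated KB-V1 multidrug-resistant cells, 72 h, 37 degrees C; viability by CellTiter-Glo. Fitted qHTS curves give the values.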
# DT40 TDP1 CPT = DT40-hTDP1 cell growth loss with CPT. AID 686979. Potency, µM (top dose mostly 46.2 µM), actives largely listed as inhibitors. chicken DT40 Tdp1-/-;hTDP1 cells + 20 nM CPT, ATP luminescence, 48 h. 420,000 compounds, 12% hits; note: nearly all actives have a fitted effect of over 55% in size
#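 Cell growth measured by CellTiter-Glo luminescence after a minimum 48 h, 37 C compound exposure with 20 nM CPT in Tdp1-knockout DT40 cells stably expressing hTDP1, seeded 400/well; qHTS titration format.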
# DT40 TDP1 no CPT = qHTS for Inhibitors of human tyrosyl-DNA phosphodiesterase 1 (TDP1): qHTS in cells in absence of CPT; Potency, µM (doses to about 46.2 µM), actives largely listed as inhibitors; AID 686978, 2013; DT40 Tdp1-/- hTDP1 cells, no CPT, ATP luminescence, 48 h; 420,000 compounds, 15% hits; note: nearly all actives have a fitted effect of over 55% in size
#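 DT40 Tdp1-/-;hTDP1 cells, no CPT (DMSO vehicle only), 400 cells/well; compounds pin-transferred; ≥48 hr, 37 °C; CellTiter-Glo 30 min RT dark, luminescence read.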
# HT1080 IDH1KD tx = HT-1080 IDH1 knockdown cell toxicity (counter line). HT-1080 IDH1 knockdown viability, ATP luminescence, 48 h. Potency, µM (doses to about 46.1 µM), most hits filed as cytotoxic. 360,000 compounds, 2% hits. AID 686971
#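 CellTiter-Glo luminescence after 48 h compound exposure at 37 degrees C of IDH1-knockdown HT-1080 cells in 5% FBS RPMI. %Activity scaled between DMSO wells and cell-free media wells, with curves fitted and assigned curve classes.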
# KB-3-1 cytotox = kills parental KB-3-1 adenocarcinoma cells; KB-3-1 viability, CellTiter-Glo ATP luminescence, 72 h; Potency, µM (top dose mostly 46.1 µM), usual class: cytotoxic; 400,000 compounds, 1.4% hits; AID 1347075; note: nearly all actives have a fitted effect of over 60% in size
#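 Here the drug-naive KB-3-1 line serves as comparator for MDR sub-line selectivity; cells received compound titrations, 72 h at 37 °C, then CellTiter-Glo readout.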
# HT1080-NT tox = kills 2HG-producing HT-1080-NT fibrosarcoma cells. Potency, µM (series often up to 46.1 µM), most hits filed as cytotoxic. 360,000 compounds, 1.6% hits. AID 686970. HT-1080-NT fibrosarcoma viability, CellTiter-Glo ATP luminescence, 48 h;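 note: NT is the 2HG producing partner of a matched IDH1 knockdown line; nearly all actives have a fitted effect of over 55% in size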
#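 Fibrosarcoma NT cells, 750 per well in 5% FBS RPMI, were exposed to compound for 48 hours. Viability: CellTiter-Glo luminescence.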
# Hits are given with their value; - = inactive; ? = inconclusive; . = no result given; ! = a repeat was not active. The list is not random: actives were taken first. Their share in the collection is about 19%. Calls come from the whole dose curve; as a rule, active = well fitted curve in the direction sought with a large enough effect; inconclusive = small, poorly fitted or top-dose-only effect, or another doubt; inactive = no such curve, though single readings can be large; an effect the other way counts as inactive or inconclusive.
SMILES,KB-V1 MDR tox,DT40 TDP1 CPT,DT40 TDP1 no CPT,HT1080 IDH1KD tx,KB-3-1 cytotox,HT1080-NT tox
COc1ccc(-c2oc3ncn4nc(COc5ccc(C)cc5)nc4c3c2-c2ccc(OC)cc2)cc1,-,-,?,.,-,.
CCC(CC)C(=O)N(C)c1c(C)nc2c(OCC3CCCCC3)cccn12,-,?,13µM,?,-,?
FC(F)(F)C(F)(F)C(F)(F)c1nc2nc(Cl)c(Cl)nc2[nH]1,-,?,16.4µM,-,-,-
CC(=O)c1cc2c(cc1NC(=O)C1CC=CCC1C(=O)O)OCO2 (stereo unspecified),-,-,?,-,-,-
CCC(=O)N1CCc2cc(S(=O)(=O)NC(Cc3ccccc3)C(=O)Nc3ccccc3C)ccc21 (stereo unspecified),-,-,-,.,-,.
COc1ccccc1-c1nnc2sc(COc3ccc(Cl)cc3)nn12,-,?,16µM,-,-,-
CCCOc1ccc(C(=O)NCC(c2cccs2)N(C)C)cc1 (stereo unspecified),-,-,-,-,-,-
CC(=O)c1c(N2CCCC2)[nH]c(-c2ccccc2)nc1=S,?,?,?,-,-,-
COc1ccc(NC(=O)CSc2nc3ccccc3nc2N2CCCCC2)cc1,-,?,?,-,-,-
CNC1C(O)[C@@H]2OC(O[C@@H]3C(O)C(O)C(N)C[C@H]3N)C(N)C[C@H]2O[C@H]1O[C@@H]1OC(CO)C(N)C(O)C1O (stereo partly specified),.,-,-,.,.,.
CC(C)(CNC(=O)c1ccc([N+](=O)[O-])c(Cl)c1)CNC(=O)c1ccc([N+](=O)[O-])c(Cl)c1,?,18µM,21µM,?,?,21µM
COc1ccc(-n2cc(-c3ccccc3)c3c(NC4CCCCC4)ncnc32)cc1,.,?,12µM,.,.,.
Clc1cccc(CN2CCc3c([nH]c4ccccc34)C2)c1Cl,-,?,23µM,-,-,-
COc1ccc(C=C(C(C)=O)C(=O)c2ccccc2)cc1,-,?,?,23µM,-,23µM
CN(C)/N=N/c1nc[nH]c1C(N)=O,.,-,-,.,.,.
COc1ccc(C(=O)CSc2n[nH]c(-c3ccncc3)n2)cc1[N+](=O)[O-],-,-,-,-,-,-
COc1cccc(CN2CCN(Cc3cc(OC)c(OC)cc3[N+](=O)[O-])CC2)c1,20.6µM,?,16.4µM,-,-,-
Cc1ccc(NC(=O)c2cccnc2)c([N+](=O)[O-])c1,?,18µM,18µM,-,?,-
CS(=O)(=O)c1ccccc1-c1nc(-c2cc(C(F)(F)F)cc(C(F)(F)F)c2)no1,-,?,-,-,-,-
CNC(=O)c1c(I)c(C(=O)NCC(=O)Nc2c(I)c(C(=O)O)c(I)c(C(=O)NCCO)c2I)c(I)c(N(C)C(C)=O)c1I,-,-,-,-,-,?
Cc1ccc(OCc2nc3ccccc3n2CC(C)C)cc1,-,?,23µM,.,-,.
O=CC(=O)c1ccccc1,-,?,16µM,-,-,-
Cc1cccc(Cn2c(COc3ccccc3)nc3ccccc32)c1,?,.,.,.,-,.
COC(=O)c1cccc(NC(=O)c2nn(C)c(=O)c3ccccc23)c1,-,23µM,8.2µM,-,-,-
Cc1sc2nc3ccc(N4CCCC4)nn3c(=O)c2c1C,16µM,?,?,-,?,-
SMILES,KB-V1 MDR tox,DT40 TDP1 CPT,DT40 TDP1 no CPT,HT1080 IDH1KD tx,KB-3-1 cytotox,HT1080-NT tox
O=C(Cn1ccc2cc(S(=O)(=O)N3CCCCC3)ccc21)NCc1ccccc1Cl,.,18µM,21µM,.,.,.
O=C1/C(=C\c2ccccc2)CN(C(=O)CCN2CCCCC2)C/C1=C/c1ccccc1,?,1.3µM,1.5µM,2.9µM,?,?
CC(=O)C1=CCC(c2ccc(Br)cc2)N(S(=O)(=O)c2ccc(C)cc2)C1 (stereo unspecified),-,18.4µM,?,?,-,?
Cc1cnc(NC(=O)c2cc(-c3ccccc3)nn2-c2ccccc2)s1,-,-,-,-,-,-
O=C1c2ccccc2C2=Nc3ccccc3SC(c3cccc(F)c3)C12 (stereo unspecified),16.4µM,16.4µM,16.4µM,?,20.6µM,?
COc1ccc(C(=O)NCc2nnc(SCC(=O)Nc3ccccc3)n2-c2ccc(F)cc2)cc1,-,-,-,.,-,.
O=C(Cn1c(=O)nc(-c2ccccc2)c2ccccc21)N1CCN(c2ccc(F)cc2)CC1,.,-,-,.,.,.
Cc1cc(C(C)(C)C)oc1C(=O)N(CC(=O)NC1CCCC1)c1cccc(C(F)(F)F)c1,?,18.4µM,?,?,-,?
CC1CC(C)CN(S(=O)(=O)c2ccc(C(=O)Nc3nnc(-c4cccs4)o3)cc2)C1 (stereo unspecified),12.6µM,6.31µM,5.01µM,?,?,14.1µM
CCS(=O)(=O)N1Cc2ccccc2CC1C(=O)Nc1nc2ccc(C)cc2s1 (stereo unspecified),7.31µM,?,?,-,?,?
CCOC(=O)C1(CCOc2ccccc2)CCN(Cc2ccc(-n3cccn3)cc2)CC1,?,?,16µM,?,-,?
CC(C)C(NC(=O)C12CC3CC(CC(C3)C1)C2)C(=O)N/N=C/C1=C(N2CCOCC2)C(=C\c2ccc([N+](=O)[O-])cc2)/CC1 (stereo unspecified),?,-,-,-,-,-
Cc1ccccc1-n1cc(C(=O)c2cc(Cl)ccc2O)cc(C#N)c1=O,15µM,?,12µM,-,?,-
CCOc1ccc2nc(N3CCCC(C(=O)Nc4cc(Cl)c(OC)cc4OC)C3)sc2c1 (stereo unspecified),-,18µM,13µM,.,-,.
CCCCc1ccc(NC(=O)CSc2nc3ccccc3nc2N2CCOCC2)cc1,-,?,26µM,.,-,.
COc1ccc(NC(=O)N(C)C[C@@H]2OCc3cn(nn3)CCCC(=O)N([C@H](C)CO)C[C@H]2C)cc1,-,-,-,-,-,-
Cc1nc2c(c(C)nn2-c2ccccc2)c(C)c1CCC(=O)Nc1ccc(F)cc1,-,?,18.4µM,.,-,.
O=C(NC1(C(F)(F)F)NC(=O)N(CCc2ccccc2)C1=O)c1ccc(Cl)cc1 (stereo unspecified),-,20.6µM,?,.,-,.
C#CCNC(=O)C1=C[C@@H](c2ccc(C#C)cc2)[C@H](CCCO)[C@@H](OCC)O1,-,-,-,-,-,-
CC(NC1CCCC1)C(=O)Nc1ccccc1-c1ccccc1 (stereo unspecified),12µM,-,-,-,-,-
O=c1[nH]c(O)c(C=Nc2ccc(Cl)cc2Cl)c(=O)[nH]1,-,-,-,-,-,-
CCN(c1cccc(C)c1)S(=O)(=O)c1ccc2[nH]cc(C(=O)NCCCOC)c(=O)c2c1,?,-,?,.,-,.
COCCn1c(=O)c(-c2cc(F)cc(F)c2)nc2cnc(N(C)C)nc21,.,-,-,.,.,.
Cc1cc(N2CCCC2)ccc1/C=C1/C(=O)N(C)C(=S)N1C,?,9.2µM,8.2µM,-,?,?
